The record followed here is PubChem BioAssay (NCI).

Experiment [1] can be described thus: NCI Yeast Anticancer Drug Screen. Data for the rad50 strain (AID 155).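 Also: 0% = growth of vehicle-only cultures of the same strain.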 Particulars: S. cerevisiae rad50 strain growth inhibition, active compounds read high. The essentials: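 Growth of the mutant yeast was measured after compound exposure and referenced to vehicle-treated cultures.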
Experiment [2] can be described thus: NCI Yeast Anticancer Drug Screen. Data for the mec2-1 strain (AID 157). Particulars: S. cerevisiae mec2-1 strain, active compounds read high. The essentials:
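Strain: mec2-1 (DNA repair/cell cycle alteration). Compound exposure, then growth measured; inhibition expressed relative to vehicle.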

A short description of experiment [3]: NCI Yeast Anticancer Drug Screen. Data for the sgs1 mgt1 strain (AID 161).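 Also: 0% = growth of cultures given vehicle only.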 Particulars: S. cerevisiae sgs1 mgt1 strain, active compounds read high. The procedure, abridged: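 Test agents were incubated with a DNA-repair-mutant yeast strain. Growth was then read and compared against vehicle-treated controls.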
The nature of experiment [4]: NCI Yeast Anticancer Drug Screen. Data for the cln2 rad14 strain (AID 165).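 Also: 0% = growth equal to vehicle treated cultures.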 Particulars: S. cerevisiae cln2 rad14 strain, active compounds read high. The essentials: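 Compounds are applied to the cln2 rad14 yeast strain, and growth is then compared with that of vehicle-treated cultures to give inhibition.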
A short description of experiment [5]: NCI Yeast Anticancer Drug Screen. Data for the bub3 strain (AID 167). Conditions: S. cerevisiae bub3 mutant strain, active compounds read high. The essentials: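 Whole-cell yeast assay. The mutant strain was incubated with compounds, and growth inhibition was determined by comparison with vehicle-treated cells.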
The nature of experiment [6]: NCI Yeast Anticancer Drug Screen. Data for the mlh1 rad18 strain (AID 175). Conditions: S. cerevisiae mlh1 rad18 strain growth inhibition, active compounds read high. The essentials:
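Read-out is yeast growth inhibition, calculated against vehicle-only controls. The compound was applied to a strain engineered with DNA damage repair alterations.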

Where [7] appears, read: at 5.0 µM (retest, dose inferred, filed as 0.5).
Where [8] appears, read: at 50.0 µM (retest, dose inferred, filed as 5.0).

Each structure is given as a SMILES string. About 79,000 compounds went through this panel and 15% of them were active in at least one assay; those are over-represented in the sample as a whole. Values without a mark were called inactive. The source made the active and inactive calls. Rule as the data show it: active = growth inhibition above about 70%; inactive = the rest.

As for `Cc1cc(N(CCCl)CCCl)ccc1C1N(Cc2ccc(N(CCCl)CCCl)cc2Cl)CCCN1Cc1ccc(N(CCCl)CCCl)cc1Cl`, the growth inhibition in experiment [1] (setting [7]) is 81% (active); in experiment [1] (setting [8]), 96% (active); in experiment [1] (at 50.0 µM), 97.8% (active); in experiment [2] (setting [7]), 75% (active); in experiment [2] (setting [8]), 96% (active); in experiment [2] (at 50.0 µM), 99.2% (active). Moreover, the growth inhibition in experiment [3] (setting [7]) was 57%; in experiment [3] (setting [8]) it was 95% (active); in experiment [3] (at 50.0 µM) it was 98.2% (active); in experiment [4] (setting [7]), 77% (active); in experiment [4] (setting [8]), 93% (active); in experiment [4] (at 50.0 µM), 97.5% (active). The growth inhibition in experiment [5] (setting [7]) was 74% (active); in experiment [5] (setting [8]), 96% (active); in experiment [5] (at 50.0 µM), 97.7% (active); in experiment [6] (setting [7]) it was 99% (active); in experiment [6] (setting [8]), 93% (active); in experiment [6] (at 50.0 µM), 98.6% (active).

Take `c1ccc(C[As](c2ccccc2)c2ccccc2)cc1`: the growth inhibition in experiment [1] (setting [7]) was 99% (active); in experiment [1] (setting [8]), 3%; in experiment [1] (at 50.0 µM) it was 99.2% (active); in experiment [2] (setting [7]), 99% (active); in experiment [2] (setting [8]) it was 15%; in experiment [2] (at 50.0 µM) it was 99.5% (active). In addition, the growth inhibition is 99% (active) in experiment [3] (setting [7]); 36% in experiment [3] (setting [8]); 99.5% (active) in experiment [3] (at 50.0 µM); 98% (active) in experiment [4] (setting [7]); -98% in experiment [4] (setting [8]); 99.2% (active) in experiment [4] (at 50.0 µM). In addition, the growth inhibition is 99% (active) in experiment [5] (setting [7]); 22% in experiment [5] (setting [8]); 99.4% (active) in experiment [5] (at 50.0 µM); 99% (active) in experiment [6] (setting [7]); 23% in experiment [6] (setting [8]); 99.2% (active) in experiment [6] (at 50.0 µM).

Consider `S=C=NC/C(Cl)=C/Cl`, for which the growth inhibition in experiment [1] (setting [7]) is 43%; in experiment [1] (setting [8]), 48%; in experiment [1] (at 50.0 µM) it was 71.9% (active); in experiment [2] (setting [7]), 49%; in experiment [2] (setting [8]), 45%; in experiment [2] (at 50.0 µM), 53.5%. Besides, the growth inhibition in experiment [3] (setting [7]) is 14%; in experiment [3] (setting [8]), 89% (active); in experiment [3] (at 50.0 µM), 72.5% (active); in experiment [4] (setting [7]) it was 56%; in experiment [4] (setting [8]), 71% (active); in experiment [4] (at 50.0 µM) it was 56.9%. Further, the growth inhibition is 35% in experiment [5] (setting [7]); 91% (active) in experiment [5] (setting [8]); 69.2% in experiment [5] (at 50.0 µM); 38% in experiment [6] (setting [7]); 46% in experiment [6] (setting [8]); 70.5% (active) in experiment [6] (at 50.0 µM).

Consider `CC[C@@H](C)[C@@H]1NC(=O)C(NC(=O)C(CC(C)C)N(C)C(=O)C2CCCN2C(=O)C(C)O)C(C)OC(=O)C(Cc2ccc(OC)cc2)N(C)C(=O)C2CCCN2C(=O)C(CC(C)C)NC(=O)C(C)C(=O)C(C(C)C)OC(=O)C[C@H]1O` (some centres not stated), for which the growth inhibition was 51% in experiment [1] (setting [7]); 96% (active) in experiment [1] (setting [8]); 81.3% (active) in experiment [1] (at 50.0 µM); 73% (active) in experiment [2] (setting [7]); 99% (active) in experiment [2] (setting [8]); 83.5% (active) in experiment [2] (at 50.0 µM). For the same compound, the growth inhibition in experiment [3] (setting [7]) is 58%; in experiment [3] (setting [8]) it was 89% (active); in experiment [3] (at 50.0 µM), 83.2% (active); in experiment [4] (setting [7]) it was 43%; in experiment [4] (setting [8]), 74% (active); in experiment [4] (at 50.0 µM), 80.6% (active). The growth inhibition in experiment [5] (setting [7]) was 28%; in experiment [5] (setting [8]), 72% (active); in experiment [5] (at 50.0 µM) it was 85.2% (active); in experiment [6] (setting [7]), 50%; in experiment [6] (setting [8]) it was 98% (active); in experiment [6] (at 50.0 µM) it was 79.8% (active).

`Nc1nc(N)c(-c2ccc(Cl)c(Cl)c2)c(COc2cccc(CNS(=O)(=O)c3ccc(S(=O)(=O)F)cc3)c2)n1`: the growth inhibition in experiment [1] (setting [7]) was 3%; in experiment [1] (setting [8]), 57%; in experiment [1] (at 50.0 µM), 51.1%; in experiment [2] (setting [7]), -3%; in experiment [2] (setting [8]), 86% (active); in experiment [2] (at 50.0 µM), 49.5%. For the same compound, the growth inhibition was -2% in experiment [3] (setting [7]); 65% in experiment [3] (setting [8]); 58% in experiment [3] (at 50.0 µM); -4% in experiment [4] (setting [7]); 40% in experiment [4] (setting [8]); 54.8% in experiment [4] (at 50.0 µM). The growth inhibition was -3% in experiment [5] (setting [7]); 68% in experiment [5] (setting [8]); 48.8% in experiment [5] (at 50.0 µM); 4% in experiment [6] (setting [7]); 80% (active) in experiment [6] (setting [8]); 47% in experiment [6] (at 50.0 µM).

Take `COCC(C#N)NC1CC(OC2CC(O)(C(=O)CO)Cc3c(O)c4c(c(O)c32)C(=O)c2c(OC)cccc2C4=O)OC(C)C1O` (configuration not stated): the growth inhibition is 63% in experiment [1] (setting [7]); 97% (active) in experiment [1] (setting [8]); 91.3% (active) in experiment [1] (at 50.0 µM); 29% in experiment [2] (setting [7]); 98% (active) in experiment [2] (setting [8]); 89% (active) in experiment [2] (at 50.0 µM). The growth inhibition is 52% in experiment [3] (setting [7]); 98% (active) in experiment [3] (setting [8]); 90.2% (active) in experiment [3] (at 50.0 µM); 39% in experiment [4] (setting [7]); 96% (active) in experiment [4] (setting [8]); 88.7% (active) in experiment [4] (at 50.0 µM). Moreover, the growth inhibition is 43% in experiment [5] (setting [7]); 98% (active) in experiment [5] (setting [8]); 92.1% (active) in experiment [5] (at 50.0 µM); 44% in experiment [6] (setting [7]); 97% (active) in experiment [6] (setting [8]); 89.8% (active) in experiment [6] (at 50.0 µM).

On to `O=C1CC2CCCC(C1)N2Cc1ccccc1`, for which the growth inhibition in experiment [1] (setting [7]) was 2%; in experiment [1] (setting [8]), 26%; in experiment [1] (at 50.0 µM) it was 71.5% (active); in experiment [2] (setting [7]) it was 4%; in experiment [2] (setting [8]) it was 28%; in experiment [2] (at 50.0 µM), -6.1%. The growth inhibition in experiment [3] (setting [7]) was 15%; in experiment [3] (setting [8]) it was 47%; in experiment [3] (at 50.0 µM) it was 62.5%; in experiment [4] (setting [7]), -69%; in experiment [4] (setting [8]), 47%; in experiment [4] (at 50.0 µM) it was 37.5%. For the same compound, the growth inhibition in experiment [5] (setting [7]) was -2%; in experiment [5] (setting [8]) it was 25%; in experiment [5] (at 50.0 µM), 34.9%; in experiment [6] (setting [7]) it was 7%; in experiment [6] (setting [8]) it was 24%; in experiment [6] (at 50.0 µM), 51.7%.

On to `O=C(N/N=C/c1cc(Br)cc(Br)c1[O-])c1ccccc1O.O=C(N/N=C/c1cc(Br)cc(Br)c1[O-])c1ccccc1O.[Co+2]`, for which the growth inhibition in experiment [1] (setting [7]) was 93% (active); in experiment [1] (setting [8]), 97% (active); in experiment [1] (at 50.0 µM), 94.6% (active); in experiment [2] (setting [7]), 95% (active); in experiment [2] (setting [8]), 96% (active); in experiment [2] (at 50.0 µM), 95.7% (active). Further, the growth inhibition in experiment [3] (setting [7]) was 91% (active); in experiment [3] (setting [8]), 98% (active); in experiment [3] (at 50.0 µM), 94.8% (active); in experiment [4] (setting [7]), 82% (active); in experiment [4] (setting [8]), 97% (active); in experiment [4] (at 50.0 µM) it was 92.5% (active). In addition, the growth inhibition in experiment [5] (setting [7]) was 90% (active); in experiment [5] (setting [8]), 97% (active); in experiment [5] (at 50.0 µM), 95.5% (active); in experiment [6] (setting [7]), 95% (active); in experiment [6] (setting [8]), 96% (active); in experiment [6] (at 50.0 µM), 96% (active).

Take `O=C1C=CC(=O)C(Br)C1Br` (configuration not stated): the growth inhibition in experiment [1] (setting [7]) was -20%; in experiment [1] (setting [8]), 34%; in experiment [1] (at 50.0 µM), 26.1%; in experiment [2] (setting [7]), -8%; in experiment [2] (setting [8]), 57%; in experiment [2] (at 50.0 µM), 35.3%. Further, the growth inhibition in experiment [3] (setting [7]) is -7%; in experiment [3] (setting [8]), 66%; in experiment [3] (at 50.0 µM), 46.3%; in experiment [4] (setting [7]) it was 2%; in experiment [4] (setting [8]), 10%; in experiment [4] (at 50.0 µM) it was 19.1%. Further, the growth inhibition in experiment [5] (setting [7]) is -1%; in experiment [5] (setting [8]) it was 52%; in experiment [5] (at 50.0 µM), 71.2% (active); in experiment [6] (setting [7]), 35%; in experiment [6] (setting [8]) it was 57%; in experiment [6] (at 50.0 µM) it was 66.2%.
